Laboratory results as given in PubChem BioAssay (EPA / NIEHS).
Values joined by “and” are separate entries in the source; they are usually repeats but may differ in a detail not shown here. Equal values may be shown once. More than one record can exist for a structure, and the calls need not agree. Active and inactive are the calls of the source. How the source made its calls: active means hit-call score of the fitted dose curve at least 0.9, where 1 is the maximum; inactive means score below 0.9.

What was measured:
[1] = APR_HepG2_MitoMembPot_72hr: Apredica 72-hour HepG2 Assay for Mitochondrial Membrane Potential (AID 2282917); details: imaging, actives raise or lower the signal
Procedure, shortened: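 HepG2 cells dosed 72 hr with compound at 0.39–200 uM in duplicate, 0.5% v/v DMSO final. Mitochondria stained with 250 nM MitoTracker Red CMXRos for 30 min before formaldehyde fixation, imaged by high-content fluorescence; bidirectional fit versus DMSO.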

[2] = APR_HepG2_MitoticArrest_72hr: Apredica 72-hour HepG2 Assay for Mitotic Arrest (AID 2282918); details: high-content imaging, actives raise or lower the signal
Procedure, shortened: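 Read-out is phospho-histone H3 immunofluorescence with Hoechst nuclear segmentation, imaged at 20x. Human HepG2 liver cells received ten concentrations (0.39–200 uM, final DMSO 0.5% v/v) for 72 hr before fixation. Gain or loss of signal was fitted relative to DMSO.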

[3] = APR_HepG2_MicrotubuleCSK_72hr: Apredica 72-hour HepG2 Assay for Microtubule CSK Stabilty (AID 2282919); details: HepG2 microtubule cytoskeleton, high-content imaging, actives raise or lower the signal
Procedure, shortened: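 HepG2 cells were exposed 72 hr to compound at 0.39–200 uM in duplicate (0.5% DMSO final), then fixed and permeabilized. Alpha-tubulin immunofluorescence was imaged by high-content microscopy, with bidirectional fitting against DMSO and taxol as positive control.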

[4] = APR_HepG2_StressKinase_72hr: Apredica 72-hour HepG2 Assay for Stress Kinase (AID 2282921); details: HepG2 stress kinase (phospho-c-Jun) imaging, actives raise or lower the signal
Procedure, shortened: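 Dose 0.39–200 uM (10 pts, duplicate), 0.5% DMSO; 72 h; fix 3.7% formaldehyde 30 min RT; Triton permeabilize; anti-phospho-c-Jun/Cy3 + Hoechst 60 min RT; image 20x; fit gain/loss vs DMSO.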

[5] = APR_HepG2_StressKinase_24hr: Apredica 24-hour HepG2 Assay for Stress Kinase (AID 2282922); details: HepG2 stress kinase (phospho-c-Jun) imaging, actives raise or lower the signal
Procedure, shortened: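 HepG2 cells exposed 24 h to 0.39–200 uM compound in duplicate (0.5% v/v DMSO final). Cells fixed in 3.7% formaldehyde, permeabilized and immunostained for phospho-c-Jun; read by high-content fluorescence imaging, fitted bidirectionally against DMSO.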

[6] = APR_HepG2_p53Act_72hr: Apredica 72-hour HepG2 Assay for p53 Activation (AID 2282923); details: high-content imaging, actives raise or lower the signal;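 further: average cellular p53 protein immunofluorescence intensity in HepG2 cells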
Procedure, shortened: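 10-pt conc. 0.39–200 uM, duplicate, 0.5% DMSO; 72 hr exposure; 3.7% formaldehyde fix, 0.5% Triton perm; sheep anti-p53/Cy5 + Hoechst; ArrayScan 20x, 6 images/well; gain/loss fit vs DMSO.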

[7] = APR_HepG2_MitoMass_72hr: Apredica 72-hour HepG2 Assay for Mitochondrial Mass (AID 2282924); details: high-content imaging, actives raise or lower the signal;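 further: MitoTracker Red CMXRos stain intensity per cell imaged as mitochondrial mass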
Procedure, shortened: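 HepG2 cells dosed 72 hr at 0.39–200 uM (0.5% DMSO), in duplicate. MitoTracker Red CMXRos 250 nM loaded 30 min before formaldehyde fixation; high-content fluorescence imaging, bidirectional fit versus DMSO.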

[8] = APR_HepG2_NuclearSize_72hr: Apredica 72-hour HepG2 Assay for Nuclear Size (AID 2282925); details: high-content imaging, actives raise or lower the signal
Procedure, shortened: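 HepG2 cells dosed 72 h at 0.39–200 uM (10 concentrations, duplicate) in 0.5% v/v DMSO final. Fixed, Hoechst 33342-stained nuclei imaged; nuclear diameter measured by automated image analysis. Bidirectional fit versus DMSO.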

[9] = ATG_CRE_CIS: Attagene CIS-FACTORIAL HepG2 Assay for human cAMP Responsive Element (CRE) binding protein 3 (AID 2282926); details: HepG2 CRE cis-reporter, Attagene multiplexed mRNA; actives raise or lower the signal
Procedure, shortened: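 Human liver HepG2, transient MRTU transfection, 24 h compound exposure. Total RNA → oligo(dT) RT → PCR → 6-FAM primer extension → HpaI cut → CE. Activity called both directions vs DMSO.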

[10] = biological target: CCAAT/enhancer-binding protein beta (Homo sapiens) (UniProt P17676); test: ATG_C_EBP_CIS: Attagene CIS-FACTORIAL HepG2 Assay for human CCAAT/Enhancer Binding Protein (C/EBP) beta (AID 2282927); details: HepG2 Attagene cis-factorial transcription factor reporter; actives raise or lower the signal
Procedure, shortened: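 HepG2 transiently transfected with multiplexed reporter units under cis-regulatory promoters reporting endogenous C/EBPb activity. After 24 h exposure, reporter mRNA assayed by RT-PCR, fluorescent labelling, HpaI digestion and capillary electrophoresis; bidirectional fitting versus DMSO.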

[11] = ATG_CMV_CIS: Attagene CIS-FACTORIAL HepG2 Assay for human CMV (Internal Marker) (AID 2282928); details: HepG2 CMV promoter reporter, transcription factor profiling; actives raise or lower the signal;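 further: endpoint acts as a background internal control marker rather than a target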
Procedure, shortened: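 HepG2 cells transiently transfected with multiple cis-regulated reporter units; 24 h compound exposure. Reporter mRNA quantified by RT-PCR, 6-FAM primer-extension labeling, HpaI digestion and capillary electrophoresis; bidirectional fitting against DMSO baseline.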

[12] = ATG_DR4_LXR_CIS: Attagene CIS-FACTORIAL HepG2 Assay for human Liver X Receptor (LXR), DR4 submotif (AID 2282929); details: HepG2 Attagene DR4 cis-reporter, mRNA transcription; actives raise or lower the signal
Procedure, shortened: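 HepG2 cells transiently transfected with cis-promoter-driven multiplexed reporter units (DR4 element) were dosed for 24 h. Reporter mRNA was quantified by RT-PCR, fluorescent primer extension, HpaI digestion and capillary electrophoresis; bidirectional fitting versus DMSO baseline.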

[13] = biological target: Aryl hydrocarbon receptor (Homo sapiens) (UniProt P35869); test: ATG_Ahr_CIS: Attagene CIS-FACTORIAL HepG2 Assay for human Aryl Hydrocarbon Receptor (Ahr) (AID 2282930); details: HepG2 AhR cis-factorial reporter transcription; actives raise or lower the signal
Procedure, shortened: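 HepG2 cells transiently transfected with cis-element-driven multiplexed reporter units; endogenous AhR activity read as reporter mRNA 24 h after dosing, via RT-PCR, 6-FAM labelling, HpaI digestion and capillary electrophoresis. Bidirectional fit relative to DMSO.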

[14] = ATG_AP_1_CIS: Attagene CIS-FACTORIAL HepG2 Assay for human Activator Protein 1 (AP-1) (AID 2282931); details: HepG2 Attagene cis-factorial AP-1 reporter mRNA; actives raise or lower the signal
Procedure, shortened: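 HepG2 cells transiently transfected with cis-element-driven multiplex reporter units; 24 h compound exposure. Reporter mRNA quantified by RT-PCR, FAM-labelled fragments resolved by capillary electrophoresis; bidirectional fit versus DMSO baseline.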

[15] = ATG_AP_2_CIS: Attagene CIS-FACTORIAL HepG2 Assay for human Activator Protein 2 (AP-2) (AID 2282932); details: HepG2 AP-2 cis-reporter, Attagene transcription factor profiling; actives raise or lower the signal
Procedure, shortened: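 HepG2 cells transiently transfected with cis-element reporter units and exposed for 24 h. Reporter mRNA measured by RT-PCR, FAM labelling, HpaI digestion and capillary electrophoresis. Changes in either direction fitted relative to DMSO.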

[16] = ATG_BRE_CIS: Attagene CIS-FACTORIAL HepG2 Assay for human Bone Morphogenetic Protein (BMP) Response Element (BRE) (AID 2282933); details: HepG2 BMP response element reporter, Attagene transcription factor profiling; actives raise or lower the signal
Procedure, shortened: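 Read-out: reporter mRNA induction quantified by RT-PCR and capillary electrophoresis after 24 h chemical exposure of transfected HepG2 cells. Endogenous factor activity on the BMP response element; gain or loss fitted against DMSO baseline.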

[17] = biological target: Retinoic acid receptor alpha (Homo sapiens) (UniProt P10276); test: ATG_DR5_RAR_CIS: Attagene CIS-FACTORIAL HepG2 Assay for human Retinoic Acid Receptor Alpha (RARE), DR5 submotif (AID 2282934); details: HepG2 Attagene cis-factorial RARE DR5 reporter, mRNA; actives raise or lower the signal;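 on AC50: reporter responds to endogenous RAR alpha beta and gamma in HepG2 not RARA alone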
Procedure, shortened: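 HepG2 cells transiently transfected with multiplexed reporter units; DR5 cis-element drives reporter through endogenous transcription factors. After 24 h dosing, reporter mRNA quantified by RT-PCR, fluorescent labeling, HpaI digestion and capillary electrophoresis; bidirectional fitting versus DMSO.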

[18] = biological target: Transcription factor E2F1 (Homo sapiens) (UniProt Q01094); test: ATG_E2F_CIS: Attagene CIS-FACTORIAL HepG2 Assay for human E2F Transcription Factor 1 (AID 2282935); details: HepG2 Attagene cis-reporter, E2F reporter RNA transcripts; actives raise or lower the signal
Procedure, shortened: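 Endogenous E2F1 activity read through cis-promoter reporter units transfected into HepG2. After 24 h compound treatment, reporter mRNA measured by RT-PCR, HpaI digestion and capillary electrophoresis. Bidirectional fit versus DMSO.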

[19] = APR_HepG2_P-H2AX_24hr: Apredica 24-hour HepG2 Assay for H2AX Phosphorylation (AID 2282920); details: high-content imaging, actives raise or lower the signal
Procedure, shortened: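 HepG2, 24 hr, cpd 0.39–200 uM (10 conc, duplicate), DMSO 0.5% v/v final. Fix 3.7% formaldehyde, Triton X-100 permeabilize, anti-phospho-H2A.x 1:200 + Hoechst 2 ug/mL. Imaged, bidirectional fit vs DMSO.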

[20] = ATG_E_Box_CIS: Attagene CIS-FACTORIAL HepG2 Assay for human Enhancer Box (E-box) (AID 2282936); details: HepG2 E-box cis-reporter transcription, actives raise or lower the signal
Procedure, shortened: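 HepG2 cells transiently transfected with multiplexed cis-element reporter units, dosed 24 h; reporter mRNA quantified by RT-PCR, 6-FAM labelling, HpaI digestion and capillary electrophoresis. E-box (USF1) signal fitted bidirectionally vs DMSO.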

Measured: AC50

Chain of CCAAT/enhancer-binding protein beta (Homo sapiens) (P17676 whole entry, looked up): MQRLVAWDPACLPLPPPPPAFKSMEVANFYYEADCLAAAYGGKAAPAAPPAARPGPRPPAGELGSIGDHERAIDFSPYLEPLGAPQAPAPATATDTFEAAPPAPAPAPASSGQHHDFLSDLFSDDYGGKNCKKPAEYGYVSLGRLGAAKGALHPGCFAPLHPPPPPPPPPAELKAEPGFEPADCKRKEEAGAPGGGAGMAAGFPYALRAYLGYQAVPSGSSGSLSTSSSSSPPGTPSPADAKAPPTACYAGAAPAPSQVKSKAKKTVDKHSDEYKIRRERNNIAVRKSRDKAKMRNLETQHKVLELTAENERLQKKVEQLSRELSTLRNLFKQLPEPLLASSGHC
Chain of Aryl hydrocarbon receptor (Homo sapiens) (P35869 whole entry, looked up): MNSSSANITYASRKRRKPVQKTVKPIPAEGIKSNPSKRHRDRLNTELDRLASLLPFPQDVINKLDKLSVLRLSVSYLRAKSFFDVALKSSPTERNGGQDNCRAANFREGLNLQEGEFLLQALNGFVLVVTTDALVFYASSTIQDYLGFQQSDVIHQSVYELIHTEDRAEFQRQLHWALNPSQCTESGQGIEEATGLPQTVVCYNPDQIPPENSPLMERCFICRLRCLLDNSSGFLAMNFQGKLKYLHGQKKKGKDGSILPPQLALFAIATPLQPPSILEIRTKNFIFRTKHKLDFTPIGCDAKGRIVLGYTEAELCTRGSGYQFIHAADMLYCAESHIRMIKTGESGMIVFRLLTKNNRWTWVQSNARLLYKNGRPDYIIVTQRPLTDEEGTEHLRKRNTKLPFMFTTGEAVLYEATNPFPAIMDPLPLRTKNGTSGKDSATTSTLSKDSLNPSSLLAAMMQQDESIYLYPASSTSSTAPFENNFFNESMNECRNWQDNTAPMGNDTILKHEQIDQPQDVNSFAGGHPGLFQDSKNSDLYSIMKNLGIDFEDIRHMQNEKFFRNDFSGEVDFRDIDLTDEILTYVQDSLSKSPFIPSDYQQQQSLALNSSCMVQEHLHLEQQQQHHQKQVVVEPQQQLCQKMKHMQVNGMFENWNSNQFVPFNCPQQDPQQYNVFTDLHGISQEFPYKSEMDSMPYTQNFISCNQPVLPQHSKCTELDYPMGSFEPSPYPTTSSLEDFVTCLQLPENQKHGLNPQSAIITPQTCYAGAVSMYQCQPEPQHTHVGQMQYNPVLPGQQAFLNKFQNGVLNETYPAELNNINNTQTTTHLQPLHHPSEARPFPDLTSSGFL
Chain of Transcription factor E2F1 (Homo sapiens) (Q01094 whole entry, looked up): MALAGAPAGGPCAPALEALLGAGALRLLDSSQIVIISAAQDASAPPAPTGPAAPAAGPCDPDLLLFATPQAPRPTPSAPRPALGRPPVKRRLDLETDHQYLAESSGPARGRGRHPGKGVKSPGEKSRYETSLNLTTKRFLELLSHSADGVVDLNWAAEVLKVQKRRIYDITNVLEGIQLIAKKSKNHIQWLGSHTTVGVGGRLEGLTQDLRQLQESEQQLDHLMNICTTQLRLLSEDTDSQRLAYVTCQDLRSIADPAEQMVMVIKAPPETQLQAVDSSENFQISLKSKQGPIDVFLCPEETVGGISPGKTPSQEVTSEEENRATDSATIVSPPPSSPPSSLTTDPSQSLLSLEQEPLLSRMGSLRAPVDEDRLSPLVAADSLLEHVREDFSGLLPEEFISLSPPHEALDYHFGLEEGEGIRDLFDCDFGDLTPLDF
Chain of Retinoic acid receptor alpha (Homo sapiens) (P10276 whole entry, looked up): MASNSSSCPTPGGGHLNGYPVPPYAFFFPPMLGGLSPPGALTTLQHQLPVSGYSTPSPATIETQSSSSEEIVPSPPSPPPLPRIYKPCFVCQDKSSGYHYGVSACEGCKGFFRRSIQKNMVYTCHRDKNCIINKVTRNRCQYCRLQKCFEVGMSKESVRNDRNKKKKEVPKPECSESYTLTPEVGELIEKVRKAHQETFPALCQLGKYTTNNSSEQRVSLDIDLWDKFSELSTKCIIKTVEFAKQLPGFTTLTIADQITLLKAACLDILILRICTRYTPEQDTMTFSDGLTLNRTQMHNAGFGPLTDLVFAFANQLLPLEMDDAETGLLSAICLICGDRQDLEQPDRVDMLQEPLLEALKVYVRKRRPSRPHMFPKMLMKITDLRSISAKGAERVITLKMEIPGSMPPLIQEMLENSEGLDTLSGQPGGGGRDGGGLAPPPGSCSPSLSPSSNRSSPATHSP

OB(O)O
not listed: [19] | [20]
inactive: all other assays above

CC(C)(C)[C@@H](O)[C@@H](Cc1ccc(Cl)cc1)n1cncn1
active: [10] 3430 nM | [14] 13.5 µM | [16] 13.7 µM | [17] 32.1 µM
not listed: [2] | [9] | [13]
inactive: all other assays above

CCCOC(=O)NCCCN(C)C
not listed: [7] | [19] | [20]
inactive: all other assays above

c1ccc2[nH]c(-c3cscn3)nc2c1
active: [12] 32.1 µM
inactive: [1] | [2] | [3] | [4] | [5] | [8] | [10] | [11] | [12] | [14] | [15] | [16] | [17] | [18]

CC1(C)C(C=C(Cl)Cl)C1C(=O)OCc1cccc(Oc2ccccc2)c1 (centres undefined)
active: [3] 100 µM | [12] 29.9 µM
not listed: [9] | [17] | [19]
inactive: all other assays above

CC(C)CCCCCCc1ccc(O)cc1
inactive: [1] | [4] | [5] | [8] | [10] | [11] | [12] | [13] | [14] | [15] | [16] | [17] | [18] | [20]
active: [3] 62.1 µM | [19] 100 µM | [6] 29.7 µM | [7] 21.4 µM | [10] 18.1 µM and 15.4 µM | [11] 13.1 µM and 17.4 µM | [12] 15.9 µM and 21 µM and 16.6 µM | [13] 21 µM | [14] 17 µM | [15] 18.2 µM and 17.2 µM | [16] 20.7 µM | [17] 11.1 µM | [20] 17.6 µM and 16.8 µM and 15.6 µM

Cc1nn(C)c(Oc2ccccc2)c1C=NOCc1ccc(C(=O)OC(C)(C)C)cc1
active: [2] 40.3 µM | [3] 21.2 µM | [10] 50.5 nM | [11] 21.8 nM | [14] 0.0252 µM | [16] 0.0409 µM | [17] 0.0303 µM
not listed: [7] | [9] | [19]
inactive: all other assays above

COC(=O)c1ccc(I)cc1S(=O)(=O)NC(=O)Nc1nc(C)nc(OC)n1
not listed: [7] | [9] | [17]
inactive: all other assays above

CCCN(CCC)C(=O)SCC
not listed: [2] | [7] | [17]
inactive: all other assays above

O=C(Nc1ccc([N+](=O)[O-])cc1Cl)c1cc(Cl)ccc1O
active: [1] 1.06 µM | [3] 0.0444 µM | [19] 1.8 µM | [9] 506 nM | [10] 463 nM | [11] 1160 nM | [14] 1.01 µM | [16] 0.652 µM
not listed: [2] | [7]
inactive: all other assays above

CCSC(=O)N(CC(C)C)CC(C)C
not listed: [9] | [19]
inactive: all other assays above

CCC(O)=C1C(=O)CC(C(=O)O)CC1=O (centres undefined)
not listed: [9] | [19]
inactive: all other assays above

c1ccc(Nc2ccccc2)cc1
inactive: [1] | [2] | [3] | [4] | [5] | [6] | [8] | [10] | [11] | [12] | [13] | [14] | [15] | [16] | [17] | [18] | [20]
active: [16] 16.6 µM
